Test results as given in PubChem BioAssay (Tox21).
Inconclusive results are not listed. Calls of active or inactive are those of the source. Unless noted, calls follow the shape of the dose curve; as a rule, active = well fitted curve in the direction sought with a large enough effect in the repeat runs; inconclusive = weak or mixed curves; inactive = no such curve, though single readings can be large; an effect the other way counts as inactive or inconclusive.

Legend:
[1] = qHTS assay for small molecules that induce genotoxicity in human embryonic kidney cells expressing luciferase-tagged ATAD5 (AID 651632); also: nearly all actives have a fitted effect of over 15% in size
Outline: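 HEK293T cells carrying luciferase-tagged ATAD5 were given compound or DMSO vehicle and incubated 16 hr at 37C, 5% CO2. Luciferase activity was read after 30 min at room temperature with Amplite; a rise signals genotoxic stress.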

[2] = qHTS assay for small molecule agonists of the p53 signaling pathway - cell viability (AID 651633; calls by dose curve;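 also: p53RE-bla HCT reporter cells with a stable beta-lactamase p53 reporter; series mostly up to about 83 µM; nearly all actives have a fitted effect of over 30% in size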)
Outline: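 p53RE-bla cells were treated with compound for 16 hours at 37 C. Cytotoxicity was then measured as CellTiter-Glo luminescence after 30 min at room temperature.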

[3] = qHTS assay for small molecules that induce genotoxicity in human embryonic kidney cells expressing luciferase-tagged ATAD5 - cell viability (AID 651634; calls by dose curve; also: nearly all actives have a fitted effect of over 25% in size)
Outline: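 HEK293T cells carrying luciferase-tagged ATAD5, 2,000 cells/well, exposed to compound for 15.5 hr at 37C. Viability read as live-cell protease activity by CellTiter-Fluor fluorescence after 30 min at 37C.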

[4] = qHTS assay for small molecule disruptors of the mitochondrial membrane potential - cell viability (AID 720634; calls by dose curve;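 also: human HepG2 liver cancer cells; series mostly up to about 83 µM; nearly all actives have a fitted effect of over 20% in size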)
Outline: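 HepG2 cells, 2,000 per well, attached overnight, then treated 1 hr at 37 C, 5% CO2. Viability read as ATP by CellTiter-Glo luminescence after 30 min at room temperature. Read in the same wells as the m-MPI membrane-potential dye assay.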

[5] = qHTS assay to test for compound auto fluorescence at 590 nm (red) in HepG2 cells (AID 720674)
Outline: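 Fluorescence at 590 nm emission following 540 nm excitation was recorded from HepG2 wells one hour after compound transfer, with DMSO-only wells as vehicle and Rose Bengal sodium equivalency as the scale.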

[6] = qHTS assay to test for compound auto fluorescence at 535 nm (green) in HepG2 cells (AID 720675)
[7] = qHTS assay to test for compound auto fluorescence at 460 nm (blue) in HEK293 cells (AID 720678)
Outline: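 HEK293 cells (2,000/well, medium with 10% dialyzed FBS) attached 4-5 hr, then exposed to compound overnight at 37C, 5% CO2. Blue fluorescence read at 405/460 nm, with triamterene as reference fluorophore.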

[8] = qHTS assay to test for compound auto fluorescence at 535 nm (green) in HEK293 cells (AID 720680)
[9] = qHTS assay to test for compound auto fluorescence at 460 nm (blue) in HEK293 cell free culture (AID 720681)
Outline: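 Compounds were added to cell-free DMEM with 10% FBS and fluorescence read directly. The blue channel used 405 nm excitation and 460 nm emission, with triamterene as the reference fluorophore.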

[10] = qHTS assay to test for compound auto fluorescence at 535 nm (green) in HEK293 cell free culture (AID 720682)
Outline: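 Using fluorescein as calibrant, autofluorescence was quantified at 485/535 nm in cell-free DMEM containing 10% FBS after pintool addition of compound or vehicle.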

[11] = qHTS assay to test for compound auto fluorescence at 590 nm (red) in HEK293 cell free culture (AID 720683)
Outline: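 Cell-free wells of DMEM with 10% FBS received compound, and intrinsic fluorescence was read at excitation/emission 540/590 nm. Values expressed as equivalence to Rose Bengal sodium.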

[12] = qHTS assay to test for compound auto fluorescence at 590 nm (red) in HepG2 cell free culture (AID 720684)
Outline: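 Compounds are added to culture medium (MEM, 10% FBS) lacking cells, then fluorescence is read at excitation 540 nm, emission 590 nm, with Rose Bengal sodium as the equivalency standard.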

[13] = qHTS assay to test for compound auto fluorescence at 460 nm (blue) in HepG2 cell free culture (AID 720685)
Outline: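 Compound (23 nL) or DMSO pinned into cell-free MEM with 10% FBS; blue fluorescence read at 405/460 nm excitation/emission, expressed as auto-fluorescence equivalency to triamterene.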

[14] = qHTS assay to test for compound auto fluorescence at 535 nm (green) in HepG2 cell free culture (AID 720686)
[15] = qHTS assay to test for compound auto fluorescence at 460 nm (blue) in HepG2 cells (AID 720687)
Outline: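 HepG2 cells in MEM with 10% FBS, attached overnight at 37 C, were exposed to compound or DMSO for 1 hr at 37 C, 5% CO2. Blue fluorescence was read at 405/460 nm, with triamterene as reference fluorophore.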

[16] = target: Glucocorticoid receptor (Homo sapiens) (UniProt P04150); assay: qHTS assay to identify small molecule agonists of the glucocorticoid receptor (GR) signaling pathway (AID 720691; active = well fitted activation curve with a large enough effect in the signal ratio in the repeat runs, not every such curve was filed as active; the % refers to the signal ratio)
Glucocorticoid receptor (Homo sapiens), sequence (P04150 whole entry, looked up): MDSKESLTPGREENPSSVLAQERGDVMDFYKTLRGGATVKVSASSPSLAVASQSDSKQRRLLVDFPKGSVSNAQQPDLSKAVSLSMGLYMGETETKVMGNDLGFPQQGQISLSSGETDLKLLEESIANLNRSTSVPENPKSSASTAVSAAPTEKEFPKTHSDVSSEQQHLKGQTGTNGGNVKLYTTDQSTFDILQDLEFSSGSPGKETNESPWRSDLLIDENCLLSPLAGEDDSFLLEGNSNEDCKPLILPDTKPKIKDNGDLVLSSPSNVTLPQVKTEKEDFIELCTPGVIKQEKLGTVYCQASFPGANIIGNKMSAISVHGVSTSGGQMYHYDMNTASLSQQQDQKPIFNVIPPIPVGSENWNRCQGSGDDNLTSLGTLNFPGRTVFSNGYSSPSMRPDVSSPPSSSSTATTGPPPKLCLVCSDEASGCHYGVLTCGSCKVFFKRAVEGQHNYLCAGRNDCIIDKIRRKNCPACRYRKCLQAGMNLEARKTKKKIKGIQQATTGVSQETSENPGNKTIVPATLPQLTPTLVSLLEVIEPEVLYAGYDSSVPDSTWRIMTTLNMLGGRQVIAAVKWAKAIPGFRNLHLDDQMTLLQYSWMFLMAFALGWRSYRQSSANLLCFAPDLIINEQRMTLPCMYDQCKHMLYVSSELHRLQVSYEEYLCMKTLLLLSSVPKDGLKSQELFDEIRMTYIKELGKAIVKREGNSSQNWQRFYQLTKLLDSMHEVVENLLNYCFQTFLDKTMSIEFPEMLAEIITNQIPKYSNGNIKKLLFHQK
Outline: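 GR-bla HeLa cells carrying a GRE-driven beta-lactamase reporter, exposed to compounds for 18 h at 37 C. Reporter activation read as fluorescence after 2 h with LiveBLAzer B/G FRET substrate at room temperature.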

[17] = target: Glucocorticoid receptor (Homo sapiens) (UniProt P04150); assay: qHTS assay to identify small molecule antagonists of the glucocorticoid receptor (GR) signaling pathway (AID 720692; active = well fitted inhibition curve with a large enough effect in the signal ratio in the repeat runs, not every such curve was filed as active; the % refers to the signal ratio)
Outline: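 GR-bla HeLa cells carrying a GRE-driven beta-lactamase reporter received compound after 4 h plating, then dexamethasone (5 nM final). After 18 h at 37C, the FRET substrate was loaded for 2 h at room temperature and fluorescence read.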

[18] = qHTS assay for small molecule disruptors of the mitochondrial membrane potential (AID 720635); also: potency is read from the fitted curve at half-maximal effect
Outline: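 HepG2 cells exposed to compound 1 hr at 37C, then Mito-MPS dye 30 min. Ratio read of aggregate (540/590 nm) versus monomer (490/535 nm) fluorescence.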

[19] = qHTS assay to test for compound auto fluorescence at 590 nm (red) in HEK293 cells (AID 720679)
Outline: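 HEK293 cells (2,000/well, 10% dialyzed FBS) attached 4-5 hr, then dosed with compound or DMSO and incubated overnight at 37C, 5% CO2. Red fluorescence read at 540/590 nm, Rose Bengal sodium as reference fluorophore.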
% is scaled to controls: 0 for no effect and ±100 for the full control effect.

CC(C)(C)C(=O)CC(=O)C(C)(C)C
inactive: Potency [1] | outcome [2] | outcome [3] | outcome [4] | outcome [5] | outcome [6] | outcome [7] | outcome [8] | outcome [9] | outcome [10] | outcome [11] | outcome [12] | outcome [13] | outcome [14] | outcome [15] | Potency [16] | outcome [17]

CCCCCCC(=O)c1ccccc1
inactive: Potency [1] | outcome [2] | outcome [3] | Potency [18] | outcome [5] | outcome [6] | outcome [7] | outcome [19] | outcome [8] | outcome [9] | outcome [10] | outcome [11] | outcome [12] | outcome [13] | outcome [14] | outcome [15]

Cc1cc(N)no1
inactive: Potency [1] | outcome [2] | outcome [3] | outcome [4] | outcome [5] | outcome [6] | outcome [7] | outcome [19] | outcome [8] | outcome [9] | outcome [10] | outcome [11] | outcome [12] | outcome [13] | outcome [14] | outcome [15] | Potency [16] | outcome [17]

C[C@@H]1NC(=O)[C@@H](N)CNC(=O)[C@H](C2CCNC(N)=N2)NC(=O)/C(=C/NC(N)=O)NC(=O)[C@H](CNC(=O)C[C@@H](N)CCCN)NC1=O (some centres not stated)
inactive: Potency [1] | outcome [2] | outcome [3] | outcome [4] | Potency [18] | outcome [5] | outcome [6] | outcome [7] | outcome [8] | outcome [10] | outcome [11] | outcome [12] | outcome [13] | outcome [14] | outcome [15] | Potency [16] | outcome [17]

O=C1Nc2ccccc2C1=O
inactive: Potency [1] | outcome [2] | outcome [3] | outcome [4] | outcome [5] | outcome [6] | outcome [7] | outcome [8] | outcome [9] | outcome [10] | outcome [11] | outcome [12] | outcome [13] | outcome [14] | outcome [15] | Potency [16] | outcome [17]

CC[C@@]1(c2ccccc2)NC(=O)N(C)C1=O
inactive: Potency [1] | outcome [2] | outcome [3] | outcome [4] | outcome [5] | outcome [6] | outcome [7] | outcome [19] | outcome [8] | outcome [9] | outcome [10] | outcome [11] | outcome [12] | outcome [13] | outcome [14] | outcome [15]

C=CCCCCCCCCCCCCCC
inactive: Potency [1] | outcome [2] | outcome [3] | outcome [4] | fluorescence, relative to Rose Bengal [5] -0.0589% [at 18.6 µM] | fluorescence, % of fluorescein control [6] -0.0523% [at 18.6 µM] | fluorescence, % of triamterene [7] 0.0937% [at 18.6 µM] | fluorescence, % of fluorescent control [19] 0.0885% [at 18.6 µM] | fluorescence, % of fluorescein [8] -0.003% [at 18.6 µM] | activity change [10] 0.0547% [at 18.6 µM] | fluorescence, % of fluorescent control [11] -0.342% [at 18.6 µM] | fluorescence, % of Rose Bengal [12] 0.0019% [at 18.6 µM] | fluorescence, % of fluorescent control [13] -0.0168% [at 18.6 µM] | fluorescence, % of fluorescein control [14] 0.0254% [at 18.6 µM] | fluorescence, % of fluorescent control [15] 0.001% [at 18.6 µM] | Potency [16] | outcome [17]

CCOC(=O)c1ccc(N(C)C)cc1
inactive: Potency [1] | outcome [2] | outcome [3] | outcome [4] | outcome [5] | outcome [6] | outcome [7] | outcome [19] | outcome [8] | outcome [9] | outcome [10] | outcome [11] | outcome [12] | outcome [13] | outcome [14] | outcome [15] | Potency [16] | outcome [17]

CCCCCCCCCCCCCC(=O)OCC
inactive: Potency [1] | outcome [2] | outcome [3] | Potency [18] | outcome [5] | outcome [6] | outcome [7] | outcome [19] | outcome [8] | outcome [9] | outcome [10] | outcome [11] | outcome [12] | outcome [13] | outcome [14] | outcome [15] | Potency [16]

Clc1cc(Cl)c(Cl)c(Cl)c1Cl
inactive: Potency [1] | outcome [2] | outcome [3] | outcome [4] | outcome [5] | outcome [6] | outcome [7] | outcome [19] | outcome [8] | outcome [10] | outcome [11] | outcome [12] | outcome [13] | outcome [14] | outcome [15] | Potency [16] | outcome [17]

O=C(O)CCC(=O)Nc1ccc(S(=O)(=O)Nc2nccs2)cc1
inactive: Potency [1] | outcome [2] | outcome [3] | Potency [18] | fluorescence, relative to Rose Bengal [5] -0.131% [at 18.6 µM] | fluorescence, % of fluorescein control [6] -0.003% [at 18.6 µM] | fluorescence, % of triamterene [7] 0.029% [at 18.6 µM] | fluorescence, % of fluorescent control [19] -0.0693% [at 18.6 µM] | fluorescence, % of fluorescein [8] 0.032% [at 18.6 µM] | activity change [10] 0.0309% [at 18.6 µM] | fluorescence, % of fluorescent control [11] 0.0244% [at 18.6 µM] | fluorescence, % of Rose Bengal [12] 0.477% [at 18.6 µM] | fluorescence, % of fluorescent control [13] -0.0059% [at 18.6 µM] | fluorescence, % of fluorescein control [14] 0.022% [at 18.6 µM] | fluorescence, % of fluorescent control [15] -0.0217% [at 18.6 µM] | Potency [16] | outcome [17]

O=C(CCBr)N1CCN(C(=O)CCBr)CC1
inactive: Potency [1] | outcome [2] | outcome [3] | outcome [5] | outcome [6] | outcome [7] | outcome [8] | outcome [9] | outcome [10] | outcome [11] | outcome [12] | outcome [13] | outcome [14] | outcome [15] | Potency [16] | outcome [17]

CCc1ccc(CC)cc1
inactive: Potency [1] | outcome [3] | outcome [4] | Potency [18] | outcome [5] | outcome [6] | outcome [7] | outcome [19] | outcome [8] | outcome [9] | outcome [10] | outcome [11] | outcome [12] | outcome [13] | outcome [14] | outcome [15] | Potency [16] | outcome [17]

CCOc1ccccc1OCCN[C@H](C)Cc1ccc(OC)c(S(N)(=O)=O)c1
inactive: outcome [2] | outcome [3] | outcome [4] | outcome [5] | outcome [6] | outcome [7] | outcome [8] | outcome [9] | outcome [10] | outcome [11] | outcome [12] | outcome [13] | outcome [14] | outcome [15]
active: Potency [18] 24.8 µM

CCCCCCCCOCCC#N
inactive: outcome [2] | outcome [3] | outcome [4] | Potency [18] | outcome [5] | outcome [6] | outcome [7] | outcome [19] | outcome [8] | outcome [9] | outcome [10] | outcome [11] | outcome [12] | outcome [13] | outcome [14] | outcome [15]
